Source: PubChem (National Center for Advancing Translational Sciences (NCATS))
Shown are actives, neighbours in structure and some others; about 11% of the full set was active somewhere.
JMJD2A Tudor inh: JMJD2A Tudor domain (human) inhibition | O75164 | AlphaScreen JMJD2A-Tudor / H3K4me3 peptide binding | Potency, µM (series often up to 114 µM), inactives show at the highest dose activity change, negative = inhibition, hits mostly inhibitors | 390,000 tested, 4.4% active; also: potency is read from the fitted curve at half-maximal effect; % is scaled to controls: 0 for no effect and ±100 for the full control effect; nearly all actives have a fitted effect of over 50% in size
PI5P4K alpha inh: blocks human PI5P4K alpha kinase activity | P48426 | PI5P4Kalpha enzyme, ADP-Glo luminescence, 60 min; stronger effect = lower value | max response, % | 330,000 tested, 1.2% active | AID 652105; active = max response of -50% or lower; inconclusive = between -30% and -50%; inactive = -30% or higher; also: value at the top dose of about 77 µM; % is scaled to controls: 0 for no effect and ±100 for the full control effect
Target sequence (P48426 whole entry, looked up): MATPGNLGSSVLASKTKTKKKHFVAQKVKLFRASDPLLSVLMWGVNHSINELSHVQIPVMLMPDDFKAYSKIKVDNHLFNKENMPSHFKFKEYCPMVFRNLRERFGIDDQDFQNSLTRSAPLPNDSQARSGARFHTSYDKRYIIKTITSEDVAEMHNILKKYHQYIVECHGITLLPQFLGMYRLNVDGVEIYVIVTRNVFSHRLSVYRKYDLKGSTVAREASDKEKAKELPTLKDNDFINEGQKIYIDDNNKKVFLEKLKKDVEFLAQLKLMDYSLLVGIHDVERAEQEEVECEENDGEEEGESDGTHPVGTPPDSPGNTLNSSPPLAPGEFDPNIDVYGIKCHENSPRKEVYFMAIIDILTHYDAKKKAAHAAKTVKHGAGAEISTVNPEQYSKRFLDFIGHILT
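Single end-point luminescence (ADP-Glo) quantified ADP from PI5P4Kalpha turnover; ATP 5 microM final, 1 h at RT, 0.1% CHAPS and 0.28 mM EGTA in HEPES pH 7.4.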
HP1b binding inh: HP1-beta chromodomain-methylated histone interaction inhibition | P83916 | AlphaScreen HP1-beta / biotin-H3K9me3 peptide binding | Potency, µM (titrated, usually from 114 µM), without a hit: top-dose activity change, negative = inhibition, usual class: inhibitors | 390,000 tested, 0.56% active | AID 540317; also: potency is read from the fitted curve at half-maximal effect; nearly all actives have a fitted effect of over 70% in size
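AlphaScreen: HP1-beta (50 nM) preformed 30 min with biotin-H3(1-18)K9me3 peptide (50 nM) in PBS pH 7.4, 0.01% Tween-20. Compound added for 30 min at RT, then streptavidin donor/nickel chelate acceptor beads (10 ug/mL) for 30 min.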
BAZ2B inh: BAZ2B (human) inhibition; AlphaScreen BAZ2B-H3K14Ac peptide displacement; Potency, µM (series often up to 114 µM), inactives show at the top dose activity change, negative = inhibition, hits mostly inhibitors; 360,000 tested, 4.4% active; also: potency is read from the fitted curve at half-maximal effect; % is scaled to controls: 0 for no effect and ±100 for the full control effect; nearly all actives have a fitted effect of over 60% in size
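BAZ2B (50 nM) with biotin-H3(5-23)K14Ac peptide (50 nM) in PBS pH 7.4, 0.01% Tween-20, preformed 30 min, then compound 30 min at room temperature; top concentration 110uM. AlphaScreen streptavidin donor/nickel chelate acceptor beads (10 ug/mL final), 20 min dark, signal read.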
L3MBTL1 block: L3MBTL1 (human) inhibition; 230,000 tested, 0.66% active; Potency, µM (highest dose often 57.1 µM), for inactives: top-dose activity, negative = inhibition, usual class: inhibitors; AlphaScreen L3MBTL1–H3K9me1 peptide binding; also: potency is read from the fitted curve at half-maximal effect; % is scaled to controls: 0 for no effect and ±100 for the full control effect; nearly all actives have a fitted effect of over 60% in size
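L3MBTL1 (50 nM) pre-complexed 30 min with biotinylated H3(1-15)K9me1 peptide (75 nM), then compounds added for 30 min at room temperature; AlphaScreen streptavidin donor/nickel chelate acceptor beads (10 ug/mL final) read after 30 min dark incubation.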
G9a inh: blocks human histone lysine methyltransferase G9a. Q96KQ7. G9a H3K9 monomethylation, AlphaScreen, 2 h. Potency, µM (titrated, usually from 102 µM), for the others: at the highest dose activity, negative = inhibition, hits mostly inhibitors. 350,000 tested, 8.8% active. AID 504332; also: potency is read from the fitted curve at half-maximal effect; % is scaled to controls: 0 for no effect and ±100 for the full control effect; nearly all actives have a fitted effect of over 75% in size
Target sequence (Q96KQ7 913-1193 limits assumed): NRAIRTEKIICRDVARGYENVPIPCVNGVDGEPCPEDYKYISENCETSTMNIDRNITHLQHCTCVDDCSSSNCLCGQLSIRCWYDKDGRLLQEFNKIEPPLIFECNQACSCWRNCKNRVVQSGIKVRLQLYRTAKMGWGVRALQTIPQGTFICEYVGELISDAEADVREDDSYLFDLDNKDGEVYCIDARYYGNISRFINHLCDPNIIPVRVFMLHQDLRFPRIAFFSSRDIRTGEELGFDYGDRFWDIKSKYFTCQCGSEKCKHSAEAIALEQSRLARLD
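G9a (20 nM) was preincubated 15 min with compound, then reacted 2 h at room temperature with 500 nM biotin-H3K9 peptide and 20 µM SAM. Monomethyl-H3K9 detected by AlphaScreen using anti-H3K9me1 antibody.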
Numbers without * were called inactive; [ ] = dose if it differs, or a comment. Unless noted, calls follow the shape of the dose curve; as a rule, active = well fitted inhibition curve with a large enough effect; inconclusive = small, poorly fitted or top-dose-only effect; inactive = no such curve, though single readings can be large or run the other way.

`COc1cc(/C=C2\SC(=S)NC2=O)ccc1OS(=O)(=O)c1ccccc1` gave BAZ2B inh 45µM*, L3MBTL1 block -23% and G9a inh 11µM*.
For CCOC(=O)c1cc(S(=O)(=O)N2CCN(c3ccccc3)CC2)[nH]n1 the results were JMJD2A Tudor inh -16%, HP1b binding inh 3%[57 µM], BAZ2B inh -32% and G9a inh inconclusive.
For C#C[C@]1(OC(C)=O)CC[C@H]2[C@@H]3CCC4=C/C(=N/O)CC[C@@H]4[C@H]3CC[C@@]21CC the results were G9a inh -43%[12.7 µM].
For O=c1c2c(-c3ccc([N+](=O)[O-])cc3)csc2nc2n1CCC2 the results were JMJD2A Tudor inh -30%, PI5P4K alpha inh -17, HP1b binding inh inconclusive, BAZ2B inh -1%, L3MBTL1 block -4% and G9a inh 7.9µM*.
For COc1ccc(OC)c(S(=O)(=O)NCc2ccc3c(c2)CCN3C(=O)c2cccc(C)c2)c1 the results were JMJD2A Tudor inh -14%, HP1b binding inh 21%[57 µM], BAZ2B inh -11% and G9a inh 5%[59 µM].
`CCOC(=O)CSc1nc(C)cc(C)n1` gave JMJD2A Tudor inh -12%, PI5P4K alpha inh 2, HP1b binding inh 30%, BAZ2B inh 10% and G9a inh inconclusive.
Screening O=C(COC(=O)c1ccccc1Br)NC1CCCC1 returned JMJD2A Tudor inh 3%, PI5P4K alpha inh 4, HP1b binding inh 21%, BAZ2B inh -14% and G9a inh 40µM*.
For CCOC(=O)c1[nH]c(C)c(CCC(=O)Nc2ccc(C)cc2Cl)c1C the results were JMJD2A Tudor inh -3%, HP1b binding inh 23%[57 µM], BAZ2B inh 1% and G9a inh 1%[59 µM].
For O=C(Nc1nnc(-c2ccccn2)o1)c1cccc(Br)c1 the results were JMJD2A Tudor inh inconclusive, PI5P4K alpha inh -10, HP1b binding inh 30%, BAZ2B inh inconclusive, L3MBTL1 block inconclusive and G9a inh -10%.
C=CCn1c(C)cc(C(=O)COC(=O)c2ccc3c(c2)NC(=O)CS3)c1C was read as JMJD2A Tudor inh inconclusive, PI5P4K alpha inh inconclusive, HP1b binding inh inconclusive, BAZ2B inh inconclusive, L3MBTL1 block inconclusive and G9a inh 20µM*.
`C=C(C)C1CC=C(CN2CCC(C(=O)OCC)CC2)CC1` (stereo unspecified) gave JMJD2A Tudor inh 2.5µM*, HP1b binding inh inconclusive, BAZ2B inh -25%, L3MBTL1 block 6% and G9a inh inconclusive.
`CCNC(=S)N1CCN(CC)CC1` gave JMJD2A Tudor inh 3.2µM*, PI5P4K alpha inh 1, HP1b binding inh inconclusive, BAZ2B inh 56µM*, L3MBTL1 block 15% and G9a inh 25µM*.
`CCn1c(SCC(=O)NCc2cccs2)nnc1-c1cccs1` gave JMJD2A Tudor inh -12%, HP1b binding inh 12%, BAZ2B inh -9%, L3MBTL1 block 11%[11.4 µM] and G9a inh -16%[59 µM].
`CCOC(=O)C(C(=O)OCC)C(C(=O)OCC)N1CCOCC1` (stereo unspecified) gave JMJD2A Tudor inh inconclusive, PI5P4K alpha inh -2, HP1b binding inh inconclusive, BAZ2B inh 2% and G9a inh 1.6µM*.
Screening CCc1ccccc1NCC(=O)Nc1ccccc1C(=O)OC returned JMJD2A Tudor inh 1%, PI5P4K alpha inh 2, HP1b binding inh 33%, BAZ2B inh 2%, L3MBTL1 block 5% and G9a inh 8%.
For COc1ccc(Cn2c(C(=O)O)c(CNCCc3cc(OC)ccc3OC)c3ccc(C)cc32)cc1 the results were JMJD2A Tudor inh inconclusive, HP1b binding inh -2%, BAZ2B inh 50µM* and G9a inh -35%[59 µM].
For COc1cc(NC(=O)c2c3c(nc4ccccc24)CCC3)cc(OC)c1 the results were JMJD2A Tudor inh 6%, PI5P4K alpha inh -2, HP1b binding inh inconclusive, BAZ2B inh -20%, L3MBTL1 block -7% and G9a inh 9%.
Screening CS(=O)(=O)C1=NSC2=NC(=O)/C(=C\c3ccc(-c4ccccc4)o3)C(=N)N21 returned BAZ2B inh -6%, L3MBTL1 block 0% and G9a inh 50µM*.
Screening O=C(Cc1cccs1)N/N=C/c1ccccn1 returned JMJD2A Tudor inh inconclusive, PI5P4K alpha inh 0, HP1b binding inh 32%, BAZ2B inh -19%, L3MBTL1 block 17% and G9a inh 1.4µM*.
For COC(=O)c1sccc1NC(=O)c1cc(-c2ccc(C)cc2)nc2ccccc12 the results were JMJD2A Tudor inh 3%, PI5P4K alpha inh -16, HP1b binding inh 34%, BAZ2B inh 4% and L3MBTL1 block 7%.
Screening COc1ccc(Cl)cc1NC(=S)NNC(=O)c1cccs1 returned JMJD2A Tudor inh inconclusive, PI5P4K alpha inh -23, HP1b binding inh 1%, BAZ2B inh -29%, L3MBTL1 block -21% and G9a inh 28µM*.
Screening COc1ccc(Br)cc1CNC(=O)CCCn1c(=O)c2cccn2c2ccccc21 returned JMJD2A Tudor inh -7%, HP1b binding inh 27%, BAZ2B inh -3% and G9a inh -6%[59 µM].
Screening NS(=O)(=O)c1ccc(N2C(=O)C(=O)/C(=C(/O)c3ccccc3)C2c2ccc(Cl)cc2)cc1 (stereo unspecified) returned JMJD2A Tudor inh -9%, PI5P4K alpha inh -3, HP1b binding inh 15%, BAZ2B inh 7%, L3MBTL1 block -23% and G9a inh 50µM*.
Screening COc1cc(NS(=O)(=O)c2ccc(NC(=O)c3cccc(F)c3)cc2)nc(OC)n1 returned JMJD2A Tudor inh 5%, HP1b binding inh 25%, BAZ2B inh 0% and G9a inh -4%[59 µM].
Screening C#CCOCCOCCOCCNc1nc(N2CCOCC2)nc(N2CCN(C(=O)[C@H](CCC(=O)O)n3cc(C(N)Cc4ccc(O)cc4)nn3)CC2)n1 (stereo partly specified) returned JMJD2A Tudor inh 89µM*, PI5P4K alpha inh -3, HP1b binding inh 19%, BAZ2B inh -30%, L3MBTL1 block -4% and G9a inh 3%[12.7 µM].
`COc1ccc(-c2nc3sc(CCNC(=O)c4ccco4)c(C)n3n2)cc1` gave JMJD2A Tudor inh -13%, HP1b binding inh inconclusive, BAZ2B inh -15% and G9a inh 12%[59 µM].
